± gives the uncertainty stated by the source.

We go through 38 molecules from the supplement of paper PMC4954754.

For the first assay, the system named is HEK293T-Rex XBP1-RLuc. The assay can be described thus: XBP1-RLuc splicing reporter activation, triplicate, relative to 500 nM thapsigargin (% of thapsigargin); higher = stronger IRE1/XBP1s reporter activation. Particulars: 6.8 µM; 18 h; screen: confirmation. The procedure: (§1)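 HEK293T-Rex cells stably expressing the ERSE-firefly luciferase (BiP promoter, ATF6-preferring) or XBP1-splicing Renilla luciferase (IRE1/XBP1s) reporter, 1536-well plates, compound at 6.8 µM for 18 hr at 37 °C; luminescence read […] and expressed as % activation = 100*(compound - median DMSO)/(median 500 nM thapsigargin - median DMSO). Primary screen was single-pass; confirmation screen in triplicate (mean ± SD).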
Turning to `COc1cccc(C(=O)Nc2nc3ccc(C)cc3s2)c1`, the “XBP1-RLuc splicing reporter activation” value was determined as 5.6 ± 0.99. For the molecule `Cc1ccc(O)c(NC(=O)CSc2ccccc2)c1`, the “XBP1-RLuc splicing reporter activation” value came out at 10.5 ± 5.2. Regarding `Cc1ccc2nc(/C(C#N)=C\c3cc(Cl)cc4c3OCOC4)[nH]c2c1`, the “XBP1-RLuc splicing reporter activation” value worked out at 12.1 ± 2.3.

Another assay deals with HEK293T-Rex ERSE-FLuc. The assay can be described thus: ERSE-FLuc reporter activation, triplicate confirmation, relative to 500 nM thapsigargin (% of thapsigargin); higher = stronger ATF6/ERSE reporter activation. The note with it: 6.8 µM; 18 h; screen: confirmation. The procedure:
as §1
Molecule `O=C(N/N=C/c1cccc(O)c1O)c1ccccc1I` came in with an ERSE-FLuc reporter activation of 25.6 ± 5.4.

The molecule `N/C(=N\N=C\c1ccc(O)c(O)c1)c1nonc1N` gave an ERSE-FLuc reporter activation of 71.1 ± 7.1. Turning to `Cc1ccc(O)c(N/C=C/C(=O)c2ccc(F)cc2)c1`, the ERSE-FLuc reporter activation stood at 140 ± 17. Same read-out and setting: the same measure for `COc1cccc(-c2nc3ccc(N)cc3[nH]2)c1`: 32.8 ± 4.8; for `CS(=O)(=O)c1ncc(Cl)c(C(=O)C(C#N)c2nc3ccccc3s2)n1` (stereo unspecified): 42.3 ± 12. The molecule `Cc1nc(-c2ccc(C(=O)Nc3ccc(O)cc3)cc2)cs1` displayed an ERSE-FLuc reporter activation of 31.8 ± 7.4.

`COc1cccc(C(=O)Nc2nc3ccc(C)cc3s2)c1`: the ERSE-FLuc reporter activation was 32.2 ± 7.2.

`N#Cc1c(NC(=O)c2ccc3c(c2)OCO3)sc2c1CCCC2`: the ERSE-FLuc reporter activation worked out at 28.7 ± 6.8.

Regarding `Nc1cn(-c2ccccc2)nc1-c1cccs1`, the ERSE-FLuc reporter activation came out at 28.6 ± 6.5. The molecule `CCCNC(=O)c1ccc2nc(-c3ccc4[nH]ccc4c3)sc2c1` registered an ERSE-FLuc reporter activation of 33.4 ± 9.7. As for `CCc1nc2sc(C(=O)c3ccccc3)c(N)c2cc1C`, the ERSE-FLuc reporter activation came to 26.2 ± 2.5. As to `O=C(NCCCn1ccnc1)c1cc(-c2cccs2)on1`, the ERSE-FLuc reporter activation turned out to be 42.5 ± 6.9.

Turning to `O=C1NC(=Nc2ccccc2)S/C1=C/c1ccc(O)c(O)c1`, the ERSE-FLuc reporter activation came out at 38.4 ± 10.

With `N#Cc1c(NC(=O)c2ccc(Br)cc2)sc2c1CCCC2`, the ERSE-FLuc reporter activation was found to be 27.3 ± 5.2.

In turn, `COc1cc2ccccc2cc1C(=O)N/N=C/c1cccs1` registered an ERSE-FLuc reporter activation of 25.7 ± 4.6. `COc1ccc(/C=C(\C#N)c2nc3ccccc3n2C)cc1`: the ERSE-FLuc reporter activation stood at 38.1 ± 7.2. As to `Oc1ccc(/C=N/Nc2cccc3cccnc23)c(O)c1`, the ERSE-FLuc reporter activation is 40.8 ± 12. The molecule `Cc1ccc(C)c(/C=N/Nc2nncc3ccccc23)c1` yielded an ERSE-FLuc reporter activation of 29.7 ± 1.9. Molecule `O=C(NCCc1ccc(O)cc1)c1ccc2nc(-c3csc4ccccc34)sc2c1` had an ERSE-FLuc reporter activation of 103 ± 23. Molecule `O=C(COC(=O)c1ccc(O)c(O)c1)Nc1nc(-c2ccccc2)cs1` had an ERSE-FLuc reporter activation of 39.3 ± 5.9.

Turning to `Cc1ccc(O)c(NC(=O)CN(C)S(=O)(=O)c2ccc(Cl)cc2)c1`, the ERSE-FLuc reporter activation was 29.8 ± 0.59. Take `COc1ccccc1/C=N/Nc1nc(-c2ccccc2)cc(=O)[nH]1`: the ERSE-FLuc reporter activation worked out at 25.2 ± 1.8.

Molecule `Cc1ccc(O)c(NC(=O)CSc2ccccc2)c1` gave an ERSE-FLuc reporter activation of 51.1 ± 12. As to `COc1ccc(C(=O)Nc2nnc(-c3cccs3)s2)cc1`, the ERSE-FLuc reporter activation was determined as 26.3 ± 5. In the case of `Oc1ccc(-c2csc(-c3ccccc3)n2)cc1O`, the ERSE-FLuc reporter activation worked out at 61.5 ± 5.1.

For `Cc1ccc2nc(/C(C#N)=C/c3ccc(O)cc3)[nH]c2c1`, the ERSE-FLuc reporter activation stood at 30.3 ± 3.

In the case of `CCCCCC(=O)Nc1ccc(C(=O)Nc2ccccc2O)cc1`, the ERSE-FLuc reporter activation was found to be 44.9 ± 11.

Consider `N#C/C(=C\c1ccc(O)c(O)c1)C(=O)Nc1ccccc1`, for which the ERSE-FLuc reporter activation is 29.5 ± 5.4. On to `Cc1ccc2nc(/C(C#N)=C\c3cc(Cl)cc4c3OCOC4)[nH]c2c1`, for which the ERSE-FLuc reporter activation came to 51.3 ± 9.8.

`O=C(/C=C/c1ccco1)Nc1ccccn1` displayed an ERSE-FLuc reporter activation of 27.7 ± 4.8. Molecule `COc1cccc(-c2cc(C(=O)Nc3cc(C)ccc3O)on2)c1` came in with an ERSE-FLuc reporter activation of 34.2 ± 8.4. In the case of `O=[N+]([O-])c1ccccc1NC(=S)N/N=C/c1ccc(O)c(O)c1`, the ERSE-FLuc reporter activation was determined as 33.2 ± 4.3.

In turn, `O=C(N/N=C/c1cccc(O)c1O)c1ccccn1` showed an ERSE-FLuc reporter activation of 37.9 ± 9.1. On to `Nc1nc(Nc2ccccc2)cc(-c2ccccc2)n1`, for which the ERSE-FLuc reporter activation worked out at 33.8 ± 3.9.

For the molecule `COc1ccc2c(Cl)c(C(=O)Nc3ccccc3C(N)=O)sc2c1`, the ERSE-FLuc reporter activation worked out at 31.6 ± 1.1. `COc1ccc(C2C=C3Oc4ccccc4N=C3NN2)cc1` (stereo unspecified): the ERSE-FLuc reporter activation came out at 29 ± 3.5. `Oc1ccccc1/C=N\Nc1nc2ccccc2o1` registered an ERSE-FLuc reporter activation of 26.6 ± 4.4. In turn, `CCN(CC)c1ccc2cc(-c3nc4ccccc4n3C)c(=O)oc2c1` displayed an ERSE-FLuc reporter activation of 34.2 ± 4.2.
